Assay [1] is described as follows: qHTS assay to identify small molecule antagonists of the progesterone receptor (PR) signaling pathway - cell viability counter screen (AID 1346798). Note: series mostly up to about 92 µM; nearly all actives have a fitted effect of over 50% in size. The gist of the method:
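In the same plates used for the beta-lactamase readout, cell viability of compound- and R5020-treated PR-UAS-bla HEK293T cells (16 hr, 37C) was assessed by CellTiter-Glo luminescence.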
(In qHTS, concentration-response curves come from the screen itself.)

The nature of assay [2]: qHTS assay to identify small molecule agonists of the progesterone receptor (PR) signaling pathway - cell viability counter screen (AID 1346799; calls by dose curve; note: nearly all actives have a fitted effect of over 45% in size). The procedure, abridged:
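Multiplexed viability read: CellTiter-Glo luminescence, 30 min RT, following LiveBLAzer FRET measurement on PR-UAS-bla HEK293T cells exposed to compounds 16 hr.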

Assay [3] in a line: qHTS assay to identify small molecule antagonists of the TGF-beta/Smad signaling pathway - cell viability counter screen (AID 1346824). Note: nearly all actives have a fitted effect of over 50% in size. The gist of the method:
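Cytotoxicity counter-screen run in the same wells as the beta-lactamase Smad reporter read: CellTiter-Glo luminescence after 30 min at room temperature. HEK 293T SBE-bla cells had 5 hr compound exposure at 37 C with TGF-beta1 (0.25 ng/mL stock).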

The nature of assay [4]: qHTS assay to identify small molecule agonists of the TGF-beta/Smad signaling pathway - cell viability counter screen (AID 1346829). Note: top concentration of the series differs between compounds; nearly all actives have a fitted effect of over 45% in size. The gist of the method:
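Tox21 qHTS format: SBE-bla HEK 293T cells treated with DMSO-dissolved compounds for 5 hr; CellTiter-Glo luminescence after 30 min at room temperature.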

Assay [5] can be described thus: qHTS assay to identify small molecule agonists of the TGF-beta/Smad signaling pathway (AID 1346859; active = well fitted activation curve with a large enough effect in the signal ratio in the repeat runs, not every such curve was filed as active; the % refers to the signal ratio; note: series mostly up to about 77 µM). The procedure, abridged: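 Screening used HEK 293T SBE-bla cells at 4,000/well. Test agents: 5 hr, 37 C. Detection: FRET substrate, 2 hr RT, then excitation 405 nm with emissions at 460 and 530 nm.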
Assay [6] concerns the target Thyrotropin-releasing hormone receptor (Homo sapiens) (UniProt P34981). Put plainly: qHTS assay to identify small molecule agonists of the thyrotropin-releasing hormone receptor (TRHR) signaling pathway (AID 1346891; calls by dose curve; note: series mostly up to about 58 µM). The gist of the method:
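Readout was intracellular calcium fluorescence in TRHR-Hek293 cells. Cells were incubated 18 h, dye-loaded 2 h at 37 °C, and treated with compound in agonist mode.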

The nature of assay [7]: Human pregnane X receptor (PXR) small molecule agonists, qHTS cell viability counter screen (AID 1346977). Note: nearly all actives have a fitted effect of over 50% in size. The procedure, abridged:
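In each well, the PXR reporter HepG2 line was checked for viability: CellTiter-Fluor reagent added 23hr post-dosing, fluorescence read after 1hr incubation at 37C.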

The nature of assay [8]: Caspase-3/7 induction in HepG2 cells by small molecules, qHTS assay (AID 1346978). Note: nearly all actives have a fitted effect of over 15% in size. The gist of the method:
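Caspase-3/7 induction was measured by Caspase-Glo 3/7 luminescence (30 min, room temperature) after a 17 hr compound exposure of wild-type HepG2 cells seeded at 2,000 per well and pre-incubated 5 hr.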

Assay [9] can be described thus: Caspase-3/7 induction in CHO-K1 cells by small molecules, qHTS cell viability counter screen (AID 1346979). Note: nearly all actives have a fitted effect of over 35% in size. The procedure, abridged:
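Following a 5hr settling period, CHO-K1 cells at 1,500 per well received DMSO-dissolved compounds. Cell viability was quantified 16hr later by CellTiter-Fluor fluorescence, measured after 1hr with reagent at 37C.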

Assay [10] in a line: Caspase-3/7 induction in CHO-K1 cells by small molecules, qHTS assay (AID 1346980). Note: nearly all actives have a fitted effect of over 15% in size. The procedure, abridged:
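Luminescent Caspase-Glo 3/7 read (30min, room temperature) quantified apoptosis induction. Cells were wild-type CHO-K1, treated with compound for 17hr at 37 C and 5% CO2.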

The nature of assay [11]: Caspase-3/7 induction in HepG2 cells by small molecules, qHTS cell viability counter screen (AID 1346981). Note: series mostly up to about 92 µM; nearly all actives have a fitted effect of over 30% in size. The gist of the method:
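In this quantitative HTS counter screen, compounds delivered in DMSO were left on unmodified HepG2 cells for 16 hr at 37 C. Viability was then determined fluorometrically with CellTiter-Fluor, in parallel with caspase-3/7 induction in the same wells.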

Assay [12] addresses Nuclear receptor subfamily 1 group I member 2 (Homo sapiens) (UniProt O75469). Nature of the assay: Human pregnane X receptor (PXR) small molecule agonists, qHTS assay (AID 1346982). Note: nearly all actives have a fitted effect of over 35% in size. Note: potency is the fitted concentration of half-maximal effect. The procedure, abridged:
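Reporter HepG2 cells expressing PXR-Luc are cultured in charcoal-stripped FBS (5%), treated with compounds for 24 hr at 37 C, and assayed by ONE-Glo luminescence after 30 min at room temperature.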

For assay [13], the target named is Cytochrome P450 2D6 (Homo sapiens) (UniProt P10635). Put plainly: Cytochrome P450 Family 2 Subfamily D Member 6 (CYP2D6) small molecule antagonists: luciferase reporter qHTS assay (AID 1671196). For activity change, negative = inhibition: series mostly up to about 120 µM. Note: nearly all actives have a fitted effect of over 50% in size. Note: potency is the fitted concentration of half-maximal effect. The gist of the method:
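Test chemicals meet CYP2D6 plus proluciferin substrate (10 min, RT); NADPH regenerating solution then drives turnover for 1 h. Detection reagent halts the reaction; luminescence measured after 20 min.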
A general note: A reporter such as luciferase makes a cellular process visible.

Assay [14] has as its target Cytochrome P450 2C19 (Homo sapiens) (UniProt P33261). Nature of the assay: Cytochrome P450 Family 2 Subfamily C Member 19 (CYP2C19) small molecule antagonists: luciferase reporter qHTS assay (AID 1671197). For activity change, negative = inhibition: series mostly up to about 120 µM. Note: nearly all actives have a fitted effect of over 65% in size. Note: potency is the fitted concentration of half-maximal effect. The procedure, abridged: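 Relative luminescence units recorded 20 min after the detection reagent stopped a 1 h, 37C CYP2C19 reaction on proluciferin substrate, which was started by NADPH regeneration following 10 min room-temperature compound preincubation; ketoconazole positive control.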

Assay [15] concerns the target Cytochrome P450 1A2 (Homo sapiens) (UniProt P05177). Nature of the assay: Cytochrome P450 Family 1 Subfamily A Member 2 (CYP1A2) small molecule antagonists: luciferase reporter qHTS assay (AID 1671199). The gist of the method: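 Steps: enzyme-substrate mix dispensed; test compounds and furafylline control pinned in; 10 min room temperature; NADPH regeneration solution added, 1 h; reaction stopped with luciferin detection reagent; luminescence read after 20 min.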

Assay [16] addresses Cytochrome P450 2C9 (Homo sapiens) (UniProt P11712). Put plainly: Cytochrome P450 Family 2 Subfamily C Member 9 (CYP2C9) small molecule antagonists: luciferase reporter qHTS assay (AID 1671198). The gist of the method: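 Enzyme-substrate mix preincubated with compound 10 min at room temperature; reaction started with NADPH regeneration solution, 1 h 37C. Luminescent luciferin product read after 20 min detection reagent.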

Assay [17] concerns the target Nuclear receptor subfamily 1 group I member 2 (Rattus norvegicus) (UniProt Q9R1A7). Put plainly: Rat pregnane X receptor (rPXR) activation by small molecules, qHTS assay (AID 1346983). Note: nearly all actives have a fitted effect of over 20% in size. The settings on record: rPXR luciferase reporter cells, One-Glo luminescence, 24 h; max activation: stronger effect = higher value. The gist of the method: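 Luminescent readout (One-Glo luciferase, 30 min room temperature) followed 24 hr compound treatment at 37 C of rPXR cells plated 2,000 per well and preincubated 5hr; qHTS format with compounds delivered in DMSO.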

Assay [18] addresses Nuclear receptor subfamily 1 group I member 2 (Homo sapiens) (UniProt O75469). Put plainly: CYP3A4 induction through human pregnane X receptor (PXR) by small molecules, qHTS assay (AID 1346984). Note: nearly all actives have a fitted effect of over 40% in size. The procedure, abridged:
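Induction measured in HepG2-based DPX-2 cells co-expressing human PXR and a CYP3A4 promoter-driven luciferase. After a 24-hour compound exposure, cells received CYP3A4 luciferin substrate at 3uM final for 3 hours, and light output was then recorded.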

For assay [19] the target is unchanged. Put plainly: Human pregnane X receptor (PXR) activation by small molecules, qHTS assay (AID 1346985). Note: nearly all actives have a fitted effect of over 40% in size. The gist of the method:
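DPX-2 cells (HepG2 co-transfected with a PXR response element and a CYP3A4-promoter luciferase construct) were seeded at 2,000 per well, rested 5 hr at 37C, then exposed to DMSO-dissolved compounds for 24 hr. Activation was read as luciferase luminescence.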

Values joined by “and” are separate entries in the source; they are usually repeats but may differ in a detail not shown here. Identical values can stand only once. Results filed as inconclusive are left out. A structure can be active in one record and inactive in another. Active and inactive are the calls of the source. Unless noted, calls come from the whole dose curve; as a rule, active = well fitted curve in the direction sought with a large enough effect in the repeat runs; inconclusive = weak or mixed curves; inactive = no such curve, though single readings can be large; an effect the other way counts as inactive or inconclusive.
% is set by controls: 0 for no effect and ±100 for the full control effect.

Chain of Thyrotropin-releasing hormone receptor (Homo sapiens) (P34981 whole entry, looked up): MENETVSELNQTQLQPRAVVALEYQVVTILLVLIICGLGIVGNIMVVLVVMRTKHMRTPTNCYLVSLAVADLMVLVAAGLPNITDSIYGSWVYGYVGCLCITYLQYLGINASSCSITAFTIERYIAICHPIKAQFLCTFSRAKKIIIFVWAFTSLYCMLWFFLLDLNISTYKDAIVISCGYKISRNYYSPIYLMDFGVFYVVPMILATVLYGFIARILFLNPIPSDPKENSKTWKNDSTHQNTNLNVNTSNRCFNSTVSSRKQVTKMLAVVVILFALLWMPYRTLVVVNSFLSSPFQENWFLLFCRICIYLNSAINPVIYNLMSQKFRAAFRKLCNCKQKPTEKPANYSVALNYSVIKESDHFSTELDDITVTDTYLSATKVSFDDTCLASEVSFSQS
Chain of Cytochrome P450 1A2 (Homo sapiens) (P05177 whole entry, looked up): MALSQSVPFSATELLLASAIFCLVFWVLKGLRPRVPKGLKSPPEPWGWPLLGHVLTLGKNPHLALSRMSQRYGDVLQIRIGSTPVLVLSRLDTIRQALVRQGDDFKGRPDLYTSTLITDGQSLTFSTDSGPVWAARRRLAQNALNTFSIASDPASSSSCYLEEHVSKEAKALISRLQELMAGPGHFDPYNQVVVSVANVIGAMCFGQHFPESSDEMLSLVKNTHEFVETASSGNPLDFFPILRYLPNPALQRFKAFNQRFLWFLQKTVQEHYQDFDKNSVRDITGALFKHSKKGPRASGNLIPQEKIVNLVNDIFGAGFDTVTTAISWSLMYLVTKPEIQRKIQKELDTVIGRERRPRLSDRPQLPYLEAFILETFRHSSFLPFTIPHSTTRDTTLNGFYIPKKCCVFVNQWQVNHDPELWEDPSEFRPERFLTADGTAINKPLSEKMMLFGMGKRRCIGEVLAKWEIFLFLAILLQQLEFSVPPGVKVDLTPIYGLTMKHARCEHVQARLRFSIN
Chain of Nuclear receptor subfamily 1 group I member 2 (Homo sapiens) (O75469 whole entry, looked up): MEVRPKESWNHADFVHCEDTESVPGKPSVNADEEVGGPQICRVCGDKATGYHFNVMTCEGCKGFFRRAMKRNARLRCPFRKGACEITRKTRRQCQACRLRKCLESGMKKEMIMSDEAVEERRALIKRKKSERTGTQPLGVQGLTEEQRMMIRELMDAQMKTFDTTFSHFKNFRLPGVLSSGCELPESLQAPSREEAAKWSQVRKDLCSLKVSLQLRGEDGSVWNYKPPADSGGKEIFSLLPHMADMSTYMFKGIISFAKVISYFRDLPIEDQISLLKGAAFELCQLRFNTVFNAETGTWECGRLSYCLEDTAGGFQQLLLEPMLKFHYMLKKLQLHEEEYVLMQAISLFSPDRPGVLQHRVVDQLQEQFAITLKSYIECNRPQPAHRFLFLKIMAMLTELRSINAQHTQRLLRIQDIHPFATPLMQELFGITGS
Chain of Nuclear receptor subfamily 1 group I member 2 (Rattus norvegicus) (Q9R1A7 whole entry, looked up): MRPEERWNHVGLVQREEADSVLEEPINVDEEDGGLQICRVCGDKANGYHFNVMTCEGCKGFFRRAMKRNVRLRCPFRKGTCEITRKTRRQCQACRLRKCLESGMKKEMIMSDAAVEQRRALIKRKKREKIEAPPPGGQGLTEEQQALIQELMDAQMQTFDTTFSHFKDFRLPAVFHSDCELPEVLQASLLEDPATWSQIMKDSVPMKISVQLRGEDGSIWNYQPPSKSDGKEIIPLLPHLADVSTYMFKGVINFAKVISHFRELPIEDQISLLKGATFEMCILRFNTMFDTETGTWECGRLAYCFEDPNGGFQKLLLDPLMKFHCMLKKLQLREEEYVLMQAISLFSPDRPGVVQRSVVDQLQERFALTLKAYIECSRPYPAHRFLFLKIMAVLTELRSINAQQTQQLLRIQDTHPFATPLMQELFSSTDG
Chain of Cytochrome P450 2D6 (Homo sapiens) (P10635 whole entry, looked up): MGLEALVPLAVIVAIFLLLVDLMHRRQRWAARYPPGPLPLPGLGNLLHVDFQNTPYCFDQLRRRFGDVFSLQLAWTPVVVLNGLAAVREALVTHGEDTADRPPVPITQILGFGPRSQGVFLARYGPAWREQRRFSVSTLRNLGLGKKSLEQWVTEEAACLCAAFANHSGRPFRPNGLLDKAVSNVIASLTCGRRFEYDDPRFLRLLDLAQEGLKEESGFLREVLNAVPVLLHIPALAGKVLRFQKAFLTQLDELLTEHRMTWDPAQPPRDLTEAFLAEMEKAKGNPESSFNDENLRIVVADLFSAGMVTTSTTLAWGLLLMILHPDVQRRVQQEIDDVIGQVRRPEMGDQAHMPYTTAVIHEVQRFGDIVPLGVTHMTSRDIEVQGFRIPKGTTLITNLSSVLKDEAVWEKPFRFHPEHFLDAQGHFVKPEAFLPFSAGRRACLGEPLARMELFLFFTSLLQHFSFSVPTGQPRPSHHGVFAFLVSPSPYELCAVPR
Chain of Cytochrome P450 2C19 (Homo sapiens) (P33261 whole entry, looked up): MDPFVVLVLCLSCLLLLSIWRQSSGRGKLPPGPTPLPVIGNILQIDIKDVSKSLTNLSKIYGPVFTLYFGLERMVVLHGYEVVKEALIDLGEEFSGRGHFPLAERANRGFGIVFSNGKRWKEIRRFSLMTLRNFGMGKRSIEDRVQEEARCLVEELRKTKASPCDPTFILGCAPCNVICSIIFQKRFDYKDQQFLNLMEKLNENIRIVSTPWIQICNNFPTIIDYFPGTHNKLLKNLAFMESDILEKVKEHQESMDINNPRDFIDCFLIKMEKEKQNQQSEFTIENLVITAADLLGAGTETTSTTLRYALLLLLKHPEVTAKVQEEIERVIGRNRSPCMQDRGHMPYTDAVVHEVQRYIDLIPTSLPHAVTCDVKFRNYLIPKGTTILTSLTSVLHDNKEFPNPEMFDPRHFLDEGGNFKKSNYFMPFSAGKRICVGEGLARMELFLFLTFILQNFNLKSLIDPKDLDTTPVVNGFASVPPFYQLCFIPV
Chain of Cytochrome P450 2C9 (Homo sapiens) (P11712 whole entry, looked up): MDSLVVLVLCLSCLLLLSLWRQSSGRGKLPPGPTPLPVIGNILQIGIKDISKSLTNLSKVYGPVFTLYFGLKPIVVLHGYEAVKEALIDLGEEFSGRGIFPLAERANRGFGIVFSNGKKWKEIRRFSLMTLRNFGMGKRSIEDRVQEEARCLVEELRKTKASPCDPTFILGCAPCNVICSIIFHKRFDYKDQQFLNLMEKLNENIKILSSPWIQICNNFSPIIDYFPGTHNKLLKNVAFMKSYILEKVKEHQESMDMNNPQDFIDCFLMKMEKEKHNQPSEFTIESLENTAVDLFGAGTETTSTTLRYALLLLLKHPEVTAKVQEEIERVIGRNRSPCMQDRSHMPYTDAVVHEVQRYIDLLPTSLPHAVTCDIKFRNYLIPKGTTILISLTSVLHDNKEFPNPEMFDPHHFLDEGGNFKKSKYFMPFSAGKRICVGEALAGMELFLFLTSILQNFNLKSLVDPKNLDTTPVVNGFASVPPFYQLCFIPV

Turning to `CCCCCC1=CCCC1=O`, the Potency result in assay [1], in assay [2], in assay [3], in assay [4], in [7] and in [8] was “inactive” in each case. In addition, the Potency entry in assay [9], in [11], in assay [13] and in assay [15] was “inactive” in each case. The result in assay [5], in assay [6] and in assay [10] was inactive. Also, the Potency in assay [12] was 62.4 µM (active) and inactive; in [14], 20.4 µM (active) and inactive.

Turning to `Cc1occc(=O)c1O`, the Potency result in [1], in assay [2], in assay [3], in assay [4], in assay [7] and in assay [8] was “inactive” in each case. Besides, the Potency entry in [9], in assay [11], in [12], in assay [13] and in assay [15] was “inactive” each time. Also, the compound was classed as inactive in assay [5], in assay [6] and in [10]. Further, the Potency in [14] is 71 µM (active) and inactive.

With `c1c[nH]cn1`, the Potency result in assay [1], in [2], in assay [3], in assay [4], in [7] and in [8] was “inactive” in each case. Besides, the Potency result in assay [9], in [11], in [12] and in assay [15] was “inactive” each time. The compound was called inactive in assay [5], in assay [6] and in assay [10]. For the same compound, the Potency in [14] is 84.4 µM (active).

On to `CCC(O)OC(O)CC` (stereo not given), for which the Potency entry in assay [1], in [2], in [3], in [4], in assay [7] and in assay [8] was “inactive” each time. For the same compound, the Potency result in assay [9], in assay [11], in [12], in assay [14], in assay [16] and in [15] was “inactive” throughout. Also, the call in assay [5], in assay [6] and in assay [10] was inactive. In addition, the Potency in assay [13] is 36 µM (active) and inactive.

`O=C(O)[C@H](O)[C@@H](O)[C@H](O)[C@H](O)CO`: the Potency result in [1], in [2], in assay [3], in [4], in [7] and in assay [8] was “inactive” each time. Further, the Potency result in assay [9], in assay [11], in assay [12], in assay [19] and in [13] was “inactive” in each case. In addition, the compound was classed as inactive in assay [5], in assay [10] and in assay [18]. For the same compound, the max activation in [17] is -0.835% (inactive) and -2.16% (inactive). Moreover, the Potency in [14] was 89.2 µM (active). Further, in [16], the activity change, negative = inhibition is 3.47% [at 4.07 µM] (inactive).

With `CC1=CC(=O)NS(=O)(=O)O1`, the Potency result in [1], in [2], in [3], in assay [4], in assay [7] and in [8] was “inactive” throughout. Moreover, the Potency result in assay [9] and in assay [11] was “inactive” in each case. In addition, the compound was called inactive in [5], in [6] and in [10]. In addition, in assay [17], the max activation was -3.96% (inactive).

As to `CCCCCCCCCCCCc1ccccc1`, the Potency entry in assay [1], in assay [2], in assay [3], in assay [4], in assay [7] and in [8] was “inactive” in each case. The Potency result in [9], in assay [11], in assay [12], in [13], in assay [14] and in assay [16] was “inactive” throughout. Moreover, the Potency result in assay [15] was “inactive”. In addition, the result in [5], in assay [6] and in assay [10] was inactive.

These data come from PubChem BioAssay (Tox21).
